{"source": "the supplement of paper PMC10498489", "note": "In all, about 2,300 compounds went through this assay and about 330 (14%) showed activity.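 Rule for the calls: active = median modified Z-score above 1.96; inactive = 1.96 or below.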 The list is a sample of the results."}
{"system": "HepG2 Srxn1-GFP reporter cells (+30 nM CDDO-Me)", "assay": "Srxn1-GFP intensity median modified Z-score relative to plate median; higher = stronger NRF2 / oxidative stress reporter activation, active = hit call of the paper", "conditions": "10 µM; exposure time: 24h", "summary_of_the_method": "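Per-cell cytoplasmic GFP was measured on confocal images of formaldehyde-fixed, Hoechst-stained HepG2 Srxn1-GFP BAC reporter cells, excluding images with fewer than 100 cells. Before this, the cells (20,000 per well, 96-well plates) were co-exposed for 24 h to compound at 10 μM and an NRF2 activator at 30 nM with ≤0.1% DMSO, in three replicate plates. Each value is the median over replicates of the per-plate modified Z-score of GFP intensity. That score was scaled with 1.4826 × median absolute deviation.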"}
{"smiles": "O=c1c(-c2cc(O)c(O)c(O)c2)coc2cc(O)c(O)c(O)c12", "note": "[euspeclibcmpd1958]", "Srxn1-GFP intensity median modified Z-score": "-0.398 (inactive)"}
{"smiles": "COc1ccc2cc1Oc1ccc(cc1)C[C@H]1c3cc(c(OC)cc3CCN1C)Oc1c(OC)c(OC)cc3c1[C@H](C2)N(C)CC3", "note": "[euspeclibcmpd1476]", "Srxn1-GFP intensity median modified Z-score": "21.7 (active)"}
{"smiles": "O=C(O)CS", "note": "[euspeclibcmpd2222]", "Srxn1-GFP intensity median modified Z-score": "-0.181 (inactive)"}
{"smiles": "CC(=O)Oc1cccc(C)c1", "note": "[euspeclibcmpd1228]", "Srxn1-GFP intensity median modified Z-score": "-0.455 (inactive)"}
{"smiles": "CC(=O)OCC(=O)[C@@]1(O)CCC2C3CC=C4CC(=O)C=C[C@]4(C)[C@@]3(F)[C@@H](O)C[C@@]21C", "note": "(stereo partly drawn) [euspeclibcmpd2402]", "Srxn1-GFP intensity median modified Z-score": "-0.201 (inactive)"}
{"smiles": "CCN(C(=O)COC(=O)C1=NNC(=O)CC1)C1CCS(=O)(=O)C1", "note": "(centres undefined)", "Srxn1-GFP intensity median modified Z-score": "1.01 (inactive)"}
{"smiles": "CNCCCN1c2ccccc2CCc2ccccc21", "note": "[euspeclibcmpd86]", "Srxn1-GFP intensity median modified Z-score": "1.22 (inactive)"}
{"smiles": "CN(C)CCOc1ccc(/C(=C(/CCCl)c2ccccc2)c2ccccc2)cc1", "note": "[euspeclibcmpd946]", "Srxn1-GFP intensity median modified Z-score": "93.7 (active)"}
{"smiles": "CC(=O)Nc1ccc(OC(C)=O)cc1", "note": "[euspeclibcmpd1187]", "Srxn1-GFP intensity median modified Z-score": "-0.386 (inactive)"}
{"smiles": "CCCCNc1ccc(C(=O)OCCN(C)C)cc1", "note": "[euspeclibcmpd287]", "Srxn1-GFP intensity median modified Z-score": "-0.0522 (inactive)"}
{"smiles": "Cc1c(Cl)cccc1Nc1ccccc1C(=O)O", "note": "[euspeclibcmpd1068]", "Srxn1-GFP intensity median modified Z-score": "4.04 (active)"}
{"smiles": "OCCc1ccccc1", "note": "[euspeclibcmpd771]", "Srxn1-GFP intensity median modified Z-score": "-0.962 (inactive)"}
{"smiles": "C=CC1=C(C(=O)O)N2C(=O)C(NC(=O)C(=NO)c3csc(=N)[nH]3)C2SC1", "note": "(centres undefined) [euspeclibcmpd718]", "Srxn1-GFP intensity median modified Z-score": "-0.455 (inactive)"}
{"smiles": "CC(NC(CCc1ccccc1)C(=O)O)C(=O)N1CCCC1C(=O)O", "note": "(centres undefined) [euspeclibcmpd609]", "Srxn1-GFP intensity median modified Z-score": "0.185 (inactive)"}
{"smiles": "CC(C)(CNC(=O)c1cccc(S(=O)(=O)N2CCNC(=O)C2)c1)N1CCOCC1", "Srxn1-GFP intensity median modified Z-score": "0.976 (inactive)"}
{"smiles": "O=S(=O)(c1ccc(Cl)nc1)N(CC1CCCO1)C1CCSC1", "note": "(centres undefined)", "Srxn1-GFP intensity median modified Z-score": "1.21 (inactive)"}
{"smiles": "N=c1[nH]cnc2c1ncn2[C@@H]1O[C@H](COP(=O)(O)OP(=O)(O)OC[C@H]2O[C@@H]([n+]3cccc(C(N)=O)c3)[C@H](O)[C@@H]2O)[C@@H](O)[C@H]1O", "note": "[euspeclibcmpd202]", "Srxn1-GFP intensity median modified Z-score": "-0.305 (inactive)"}
{"smiles": "NCCc1ccc(O)c(O)c1", "note": "[euspeclibcmpd2150]", "Srxn1-GFP intensity median modified Z-score": "-1.01 (inactive)"}
{"smiles": "CC(=O)Nc1ccc(OC(=O)c2ccccc2O)cc1", "note": "[euspeclibcmpd1988]", "Srxn1-GFP intensity median modified Z-score": "-0.258 (inactive)"}
{"smiles": "CN1CCC(=C2c3ccccc3Sc3ccccc32)CC1", "note": "[euspeclibcmpd1250]", "Srxn1-GFP intensity median modified Z-score": "0.25 (inactive)"}
{"smiles": "N=c1c2c([nH]c3ccccc13)CCCC2", "note": "[euspeclibcmpd944]", "Srxn1-GFP intensity median modified Z-score": "-0.0541 (inactive)"}
{"smiles": "CCOc1ccc(S(=O)(=O)O)c2cccnc12", "note": "[euspeclibcmpd2064]", "Srxn1-GFP intensity median modified Z-score": "0.0425 (inactive)"}
{"smiles": "CC12CCC3c4ccc(O)cc4CC(CCCCCCCCC[S+]([O-])CCCC(F)(F)C(F)(F)F)C3C1CCC2O", "note": "(centres undefined) [euspeclibcmpd1981]", "Srxn1-GFP intensity median modified Z-score": "-0.582 (inactive)"}
{"smiles": "CC(C)(C)OC(=O)N1[C@H](CNCC(=O)NCC2CC2)COC1(C)C", "Srxn1-GFP intensity median modified Z-score": "0.298 (inactive)"}
{"smiles": "CC(CCC(=O)O)C1CCC2C3CCC4CC(O)CCC4(C)C3CC(=O)C12C", "note": "(centres undefined)", "Srxn1-GFP intensity median modified Z-score": "0.291 (inactive)"}
{"smiles": "CC1(C)O[C@H]2CC(=O)OC[C@]23[C@H]2CC[C@@]4(C)[C@H](c5ccoc5)OC(=O)C5O[C@]54[C@]2(C)C(=O)C[C@@H]13", "note": "(some centres undefined) [euspeclibcmpd1497]", "Srxn1-GFP intensity median modified Z-score": "0.563 (inactive)"}
{"smiles": "N=c1[nH]c(F)nc2c1ncn2[C@@H]1O[C@H](COP(=O)(O)O)[C@@H](O)[C@@H]1O", "note": "[euspeclibcmpd850]", "Srxn1-GFP intensity median modified Z-score": "0.307 (inactive)"}
{"smiles": "CC(OC(=O)c1cc(Cl)ccc1O)C(=O)Nc1ccc([N+](=O)[O-])cc1Cl", "note": "(centres undefined)", "Srxn1-GFP intensity median modified Z-score": "1.24 (inactive)"}
{"smiles": "Clc1ccc(CSC(Cn2ccnc2)c2ccc(Cl)cc2Cl)cc1", "note": "(centres undefined) [euspeclibcmpd401]", "Srxn1-GFP intensity median modified Z-score": "22.5 (active)"}
{"smiles": "C[C@]12CCC3c4ccc(O)cc4CCC3C1CC[C@@H]2O", "note": "(some centres undefined) [euspeclibcmpd115]", "Srxn1-GFP intensity median modified Z-score": "-0.23 (inactive)"}
{"smiles": "COc1cc(OC)c2c(c1Cl)OC1(C(=O)CC(=O)CC1C)C2=O", "note": "(centres undefined) [euspeclibcmpd1388]", "Srxn1-GFP intensity median modified Z-score": "-0.00204 (inactive)"}
{"smiles": "CC1(C)C2CC[C@]3(C)C(C(=O)C=C4C5C[C@@](C)(C(=O)O)CC[C@]5(C)CC[C@]43C)[C@@]2(C)CC[C@@H]1OC(=O)CCC(=O)O", "note": "(some centres undefined) [euspeclibcmpd2080]", "Srxn1-GFP intensity median modified Z-score": "-0.0685 (inactive)"}
{"smiles": "CN1CCN(CC/C=C2\\c3ccccc3Sc3ccc(S(=O)(=O)N(C)C)cc32)CC1", "note": "[euspeclibcmpd294]", "Srxn1-GFP intensity median modified Z-score": "4.72 (active)"}
{"smiles": "CS(=O)(=O)c1ccc(N)cc1", "Srxn1-GFP intensity median modified Z-score": "0.342 (inactive)"}
{"smiles": "O=C(O)CCc1nc2ccccc2[nH]1", "note": "[euspeclibcmpd1271]", "Srxn1-GFP intensity median modified Z-score": "-0.404 (inactive)"}
{"smiles": "CCCCC(=O)Oc1ccccc1C(=O)O", "note": "[euspeclibcmpd1887]", "Srxn1-GFP intensity median modified Z-score": "14.5 (active)"}
{"smiles": "C=CCOC(Cn1ccnc1)c1ccc(Cl)cc1Cl", "note": "(centres undefined) [euspeclibcmpd2390]", "Srxn1-GFP intensity median modified Z-score": "6.42 (active)"}
{"smiles": "CC(=O)OC=C1CSC2C(NC(=O)CSc3ccncc3)C(=O)N2C1C(=O)O", "note": "(centres undefined) [euspeclibcmpd2110]", "Srxn1-GFP intensity median modified Z-score": "0.0966 (inactive)"}
{"smiles": "O=C1[O][Bi]([OH])[O]c2ccccc21", "note": "[euspeclibcmpd2458]", "Srxn1-GFP intensity median modified Z-score": "0.155 (inactive)"}
{"smiles": "CCNC(=O)CCC(N)C(=O)O", "note": "(stereo not drawn) [euspeclibcmpd2170]", "Srxn1-GFP intensity median modified Z-score": "-0.00834 (inactive)"}
{"smiles": "CC(NS(=O)(=O)c1cccc(Cl)c1)C1CCCO1", "note": "(centres undefined)", "Srxn1-GFP intensity median modified Z-score": "1.74 (inactive)"}
{"smiles": "NCCc1ccc(O)c(O)c1", "note": "[euspeclibcmpd2286]", "Srxn1-GFP intensity median modified Z-score": "9.36 (active)"}
{"smiles": "CC(C)C(=O)Nc1ccc([N+](=O)[O-])c(C(F)(F)F)c1", "note": "[euspeclibcmpd362]", "Srxn1-GFP intensity median modified Z-score": "3.07 (active)"}
{"smiles": "Nc1c(Br)cc(Br)cc1CNC1CCC(O)CC1", "note": "(centres undefined) [euspeclibcmpd1118]", "Srxn1-GFP intensity median modified Z-score": "-0.575 (inactive)"}
